# Source: PubChem BioAssay AID720569 (National Center for Advancing Translational Sciences (NCATS), 2013)
# The list shows a part of the results. Inconclusive results are not listed. Calls of active or inactive are those of the source. Calls follow the shape of the dose curve; as a rule, active = well fitted inhibition curve with a large enough effect; inconclusive = small, poorly fitted or top-dose-only effect; inactive = no such curve, though single readings can be large or run the other way.
# System: pyruvate kinase (Trypanosoma brucei)
# Assay: qHTS of Trypanosoma Brucei Inhibitors: Confirmatory Assay for Cherry-picked Compounds; also: nearly all actives have a fitted effect of over 70% in size
# Settings: recombinant TbPYK, Kinase-Glo ATP luminescence
# Description: Members of the Trypanosomatidae family of parasitic protozoans cause a spectrum of diseases throughout the tropical and subtropical world. Sleeping sickness, caused by two subspecies of Trypanosoma brucei, is endemic to areas of sub-Saharan Africa, while Chagas' disease, a manifestation of Trypanosoma cruzi infection, is prevalent throughout Central and South America. In addition, many species of Leishmania are responsible for a range of cutaneous and visceral diseases, causing ulcers, destructive lesions and kalaazar, a lethal infection of the viscera. These diseases cause severe public health and economic burdens on populations that are often already caught in a tragic cycle of poverty, poor nutrition and disease. Collectively, parasites of the trypanosomatid family infect 30 million people worldwide (~500 million live in endemic areas), and account for ~130K deaths annually. Existing treatments have developed little in the past 50 years, and suffer from toxicity, poor efficacy and resistance; the goal of this project is to develop lead drugs that will be suitable for entry into pre-clinical trials. […] Glycolysis in axenically cultured T. cruzi, representing the intracellular pathogenic stage, is also essential for these parasites. {Engel, 1987} This project aims to discover and optimize selective inhibitors of the glycolytic enzyme pyruvate kinase (PYK) from Trypanosoma brucei, the parasite that causes sleeping sickness. […] Trypanosomatid PYKs show significant differences from their human counterparts including only 47-50% sequence identity and different allosteric and activation properties.{Callens, 1992} To this end, a qHTS was done against the MLSMR to discover inhibitors. NIH Molecular Libraries Probe Production Network [MLPCN] NIH Chemical Genomics Center [NCGC] Grant: MH095452 PI Name: Malcolm Walkinshaw, University of Edinburgh
# Two uL of TbPYK/substrate buffer (columns 1-3, 5-48) are dispensed into Greiner white solid bottom 1536-well assay plates; column 4 receives only TEA buffer as 0x TbPYK controls. Compounds are then transferred via Kalypsys pin tool equipped with 1536-pin array (10 nL slotted pins, V&P Scientific, San Diego, CA). Following addition of compound, 2 uL of ADP (130 uM final concentration, all columns) is added to initiate the reaction. The plates are then incubated at room temperature for 45 minutes. Kinase-Glo Plus reagent is added (3 uL) and plates incubated for 10 minutes, before being transferred to a ViewLux high-throughput CCD imager (PerkinElmer) wherein single end-point measurements of luminescence are acquired using a clear filter. All reagents are diluted in an assay buffer consisting of 50 mM TEA (pH 7.2), 100 mM KCl, 10 mM MgCl2, 0.05% BSA and 0.01% Tween-20. […]
# Potency is read from the fitted curve at half-maximal effect.
row,Compound,Potency
1,COc1ccc(N2C(=O)/C(=C/c3ccco3)C(=O)NC2=S)cc1,14.1 µM (active)
2,Cc1ccc2c(c1)=C/C(=C\c1c(O)[nH]c(=O)[nH]c1=O)C(=O)N=2,17.8 µM (active)
3,O=C1NC(=O)N(c2ccccc2)C(=O)/C1=C/c1ccc([N+](=O)[O-])s1,8.91 µM (active)
4,O=C(O)CCn1cc(C=C2C(=O)NC(=S)NC2=O)c(-c2cccc(Br)c2)n1,6.31 µM (active)
